# PubChem BioAssay AID588342 (National Center for Advancing Translational Sciences (NCATS), 2011)
# Out of some 360,000 compounds screened, about 25,000 (6.9%) were called active. A call without a number means that no potency is given here. Not shown: some 9% with an inconclusive outcome. Calls come from the whole dose curve; as a rule, active = well fitted inhibition curve with a large enough effect; inconclusive = small, poorly fitted or top-dose-only effect; inactive = flat fitted curve, though single readings scatter. For the sample, actives were picked, then their nearest neighbours and some compounds at random.
# Target: Luciferin 4-monooxygenase (Photinus pyralis) (UniProt P08659)
# Assay: qHTS profiling assay for firefly luciferase inhibitor/activator using purifed enzyme and Km concentrations of substrates (counterscreen for miR-21 project); note: nearly all actives have a fitted effect of over 55% in size
# Details: purified FLuc, luminescence inhibition; series mostly up to 57.5 µM
# In short: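 Biochemical qHTS of compounds, final roughly 60 µM downward over six points, against 10 nM purified firefly luciferase using Km concentrations of substrates (10 uM D-luciferin, 10 uM ATP) in Tris acetate pH 7.5 buffer; luminescence output.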
# Potency is the fitted concentration of half-maximal effect.
# Sequence of Luciferin 4-monooxygenase (Photinus pyralis) (P08659 whole entry, looked up): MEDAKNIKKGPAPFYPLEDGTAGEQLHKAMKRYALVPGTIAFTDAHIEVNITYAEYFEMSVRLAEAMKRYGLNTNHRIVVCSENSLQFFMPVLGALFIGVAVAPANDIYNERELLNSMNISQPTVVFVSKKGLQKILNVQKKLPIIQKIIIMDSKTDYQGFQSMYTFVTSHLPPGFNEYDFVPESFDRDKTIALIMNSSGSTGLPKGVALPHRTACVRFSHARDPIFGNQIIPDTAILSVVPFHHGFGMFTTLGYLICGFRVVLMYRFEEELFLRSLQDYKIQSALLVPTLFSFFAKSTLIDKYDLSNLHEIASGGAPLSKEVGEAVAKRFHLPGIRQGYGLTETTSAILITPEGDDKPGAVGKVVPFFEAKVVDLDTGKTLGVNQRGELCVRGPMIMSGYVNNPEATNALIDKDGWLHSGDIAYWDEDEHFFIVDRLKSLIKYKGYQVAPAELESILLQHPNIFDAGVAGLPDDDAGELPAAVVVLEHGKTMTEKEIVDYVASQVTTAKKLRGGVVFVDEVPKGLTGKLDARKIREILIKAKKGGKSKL
row,SMILES,Potency
1,Cc1nnc(C)n1/N=C/c1ccc(C(C)C)cc1,inactive
2,COc1ccccc1CSc1nc2ccccc2[nH]1,13.5 µM (active)
3,COc1ccc(C2=NS(=O)(=O)N(C)C(C(=O)N(C)Cc3ccccc3)=C2)cc1,inactive
4,CCSc1nnc(-c2cc3c(s2)-c2ccccc2CC3)o1,10.7 µM (active)
5,Cc1ccc(C(=O)N2c3ncnn3C3(CCCCC3)[C@@H]3CCCC[C@@H]32)cc1,inactive
6,Cc1cccc(N2CCN(S(=O)(=O)c3ccc4[nH]c5c(c4c3)CCCCC5)CC2)c1C,inactive
7,Cc1nnc(NCc2ccccc2)c2c1nnn2Cc1ccc(F)cc1,inactive
8,Cc1ccccc1C(=O)N(Cc1ccc(N(C)C)cc1)CC1CCCO1 (stereo not given),inactive
9,Cc1cccc(CNC(=O)c2cnc3sc(N4CCCCC4)nn3c2=O)c1,inactive
10,CSc1ccccc1NC(=O)c1cc(Cl)sc1Cl,inactive
11,O=C(NCc1ccncc1)C1CCN(C(=O)c2cccc(Cl)c2)CC1,inactive
12,COc1ccccc1OCCNc1cc(N2CCOCC2)ccc1[N+](=O)[O-],15.1 µM (active)
13,COc1ccc(CNC(=O)CN(Cc2ccccc2Cl)C(=O)c2csnn2)cc1,inactive
14,COc1ccc(Cl)cc1NC(=O)C(C)Sc1nc2c(c(=O)[nH]1)CCCC2 (stereo not given),inactive
15,CN1CCN(c2ccc(NC(=O)c3ccccc3)cc2)CC1,10.7 µM (active)
16,CC1=Nc2cc(C(=O)N3CCC(C)CC3)ccc2Sc2ccc(Cl)cc21,inactive
17,COc1cccc2cc(C(=O)NCc3ccc(C)cc3)c(=N)oc12,5.36 µM (active)
18,COc1cc(OC)cc(-c2c(-c3ccc(F)cc3)c3cc(-c4ccc5cc[nH]c5c4)ccc3n2C)c1,inactive
19,O=C(Nc1cc2ccccc2oc1=O)C1CCCCC1,2.39 µM (active)
20,CCOc1cccc(CC(=O)N2CCc3c([nH]c4ccccc34)C2c2ccc(F)cc2)c1OCC (stereo not given),inactive
21,COC(=O)/C=C/C(=O)NCc1ccco1,inactive
22,CCCCOc1ccc(Cn2c(=O)oc3ccc(C)cc32)cc1OC,inactive
23,Cc1ccc(S(=O)(=O)N(Cc2nc(-c3ccc(Cl)cc3)no2)C2CCCCC2)cc1,inactive
24,O=C(Nc1ccc2c(c1)OCO2)c1ccc(N2C(=O)c3ccccc3C2=O)cc1,inactive
25,O=C(N/N=C/c1cccc(O)c1)c1cc2c(ccc3ccccc32)o1,10.7 µM (active)
26,COCCNC(=O)Nc1ccc2nc(-c3ccco3)c(-c3ccco3)nc2c1,21.3 µM (active)
27,CCOc1ccc(-c2cc3nc(C4CCN(C(=O)OC(C)(C)C)CC4)c(C(=O)Nc4cccc(CC)c4)cn3n2)cc1,inactive

row,SMILES,Potency
1,Cc1ccc(-n2c(=O)c3cccnc3n2CC(=O)NCc2ccc(F)cc2)cc1C,inactive
2,COc1ccc(/C=C/C(=O)Nc2ccc(C)cc2)cc1S(=O)(=O)N1CCOCC1,inactive
3,c1ccc(CN=C2Nc3ccccc3CS2)nc1,12 µM (active)
4,COc1ccc(CNC(=O)c2cc3cccc(OC)c3oc2=O)cc1,inactive
5,COCc1c(N)c(C)nc(Cl)c1C#N,10.7 µM (active)
6,CC(C(=O)N1CCc2ccccc21)N(C)CC(=O)Nc1ccc(F)cc1 (stereo not given),inactive
7,CCOc1ccc(N2CC(c3nc4ccccc4n3CCOc3ccc(OC)cc3)CC2=O)cc1 (stereo not given),inactive
8,Cc1ccc(-c2cc(C(=O)N/N=C/C=C/c3ccco3)c3ccccc3n2)cc1C,1.07 µM (active)
9,CCc1ccc(-c2nnn(Cc3nn[nH]n3)n2)cc1,26.9 µM (active)
10,CNC(=S)N/N=C/c1cn(Cc2ccc(C)cc2)c2ccccc12,inactive
11,COc1ccccc1C(=O)NC(=S)Nc1ccccc1N1CCCCC1,inactive
12,CCOC(=O)N1CCN(Cc2nc3cc(NC(C)=O)ccc3n2C)CC1,inactive
13,Cc1cccc(N2C(=O)CC(SC(N)=Nc3ccccc3)C2=O)c1 (stereo not given),inactive
14,COc1ccc(C(=O)N[C@H](C(=O)NCc2ccccc2)C(C)C)cc1,inactive
15,CC(C)Cn1c(C2CC(=O)N(c3ccccc3Cl)C2)nc2ccccc21 (stereo not given),inactive
16,O=C(Nc1c2c(nc3ccccc13)CCCC2)c1ccccc1Br,inactive
17,Cc1cnc(NC(=O)Cn2cnc3c2c(=O)n(C)c(=O)n3C)s1,inactive
18,O=C(COC(=O)c1cccs1)NCc1cccs1,inactive
19,C=CCn1c(=O)c(C(=O)Nc2ncccc2O)c(O)c2ccccc21,inactive
20,O=C(Nc1ccccc1)c1ccco1,inactive
21,COc1ccc(C(=O)Nc2ccc(C3(C#N)CCCC3)cc2)cc1OC,10.7 µM (active)
22,O=S(=O)(NCCc1nnc2ccc(SCc3ccc(Cl)cc3Cl)nn12)c1ccccc1,inactive
23,COC(=O)C(NS(=O)(=O)c1ccc(F)cc1)c1ccccc1 (stereo not given),inactive
24,CCCCCCCCC(=O)NCCOc1ccccc1,inactive
25,COc1cc(NS(=O)(=O)c2ccc3c(c2)OCC(C(=O)N2CCCC2)O3)cc(OC)c1 (stereo not given),inactive
26,COc1cc(/C=C2/C(=O)ON=C2C)ccc1OCc1ccccc1F,6.75 µM (active)
27,CC1CCN(S(=O)(=O)c2ccc3c(c2)N(CC(=O)NCc2ccccc2Cl)C(=O)CO3)CC1,inactive

row,SMILES,Potency
1,Cc1ccc(C(=O)Nc2ccn(C)n2)cc1,inactive
2,CC(C)Cc1cc(C(=O)Nc2cc(Br)ccc2O)no1,12 µM (active)
3,CCn1c(CNC(=O)c2ccco2)nnc1SCC(=O)Nc1cccc(F)c1,inactive
4,O=C(NCc1ccccn1)C1CCN(S(=O)(=O)c2ccc(Br)cc2)CC1,inactive
5,Cc1csc(=O)n1CCC(=O)OCC(=O)NNC(=O)c1ccc(Br)cc1,inactive
6,O=C(NC1CCCC1)c1cc(-c2ccccc2)on1,5.36 µM (active)
7,COc1ccc2cc(CCl)c(Cl)nc2c1,inactive
8,O=C(c1ccc(C(F)(F)F)cc1)N1CCC(c2nc(-c3ccc(S(=O)(=O)N4CCCC4)cc3)no2)CC1,inactive
9,CCCCn1cc(S(=O)(=O)c2ccc(OCC)cc2)c(=O)c2cc(OC)c(OC)cc21,inactive
10,O=C(O)c1cc(S(=O)(=O)Nc2ccc3cn[nH]c3c2)ccc1Br,inactive
11,Cc1cc(C(=O)N/N=C/c2ccc(N3CCOCC3)cc2)c(C)o1,13.5 µM (active)
12,O=C(COC(=O)C1CC2C=CC1C2)Nc1ccccc1 (stereo not given),16.9 µM (active)
13,Oc1ccccc1-c1nc2ccc(Cl)cn2c1Nc1ccc2c(c1)OCCO2,inactive
14,CC(C)(C)OC(=O)NCCCCCNC(=O)c1[nH]cnc1C(=O)Nc1nccs1,inactive
15,COc1ccc(/C=C2\SC(=N)N(c3ccc(F)cc3)C2=O)cc1,inactive
16,O=C(CCN1c2ccccc2Sc2ccccc21)Nc1ccccc1,inactive
17,CCCCNC(=O)CSc1nc2cc3c(cc2c(=O)n1CCCCCC(=O)NCc1ccc2c(c1)OCO2)OCO3,inactive
18,CCCCN(C)c1nnc(NC(=O)Nc2ccc(Br)c(C)c2)s1,inactive
19,CCCN1CCN(CCCNC(=O)c2ccc3nc(Cc4ccccc4)oc3c2)CC1,inactive
20,CC(=O)c1c(C)oc2ccc(NS(=O)(=O)c3ccc(C(=O)O)cc3)cc12,inactive
21,COC(=O)c1cc(NC(=O)c2ccco2)ccc1N1CCOCC1,inactive
22,Cc1ccc(C)c(NC(=O)Cn2ccn(-c3ccc(F)cc3)c(=O)c2=O)c1,inactive
23,Nc1c(C(=O)NCc2ccccc2)sc2nc3c(cc12)C(=O)CCC3,inactive
24,Cc1nn(C)cc1S(=O)(=O)N1CCN(c2ccc(F)cc2)CC1,inactive
25,CC(C)(C)OC(=O)N/N=C/c1ccc(C(=O)O)cc1,19 µM (active)
26,COc1ccccc1N1CC(O)=C(c2nc3ccccc3s2)C1=N,inactive
27,CCOC(OCC)c1ccc(/C=C\c2nccc(N)n2)cc1,8.49 µM (active)

row,SMILES,Potency
1,CCC(CC)c1nn2cc(-c3ccccc3)nc2s1,0.269 µM (active)
2,O=C(CNC(=O)c1cccnc1)N/N=C/c1cccnc1,inactive
3,COC(=O)c1ccccc1NC(=O)c1cc(-c2ccccc2O)no1,inactive
4,O=C(/C=C/c1cnc2ccccc2n1)NC1CCCCCC1,13.5 µM (active)
5,Cc1ccc(C(=O)NC(=S)Nc2ccc(N3CCOCC3)cc2)cc1,inactive
6,O=C(Nc1ccccc1)c1cc2ccccc2[nH]1,9.53 µM (active)
7,COc1ccc2oc(=O)c(C(=O)NCc3ccccn3)cc2c1,inactive
8,CCOC(=O)c1c(NC(C)=O)sc2c(O)c(Br)ccc12,inactive
9,O=C(CSc1ccc(-c2ccco2)nn1)NCc1ccc2c(c1)OCO2,inactive
10,COc1ccccc1NC(=O)Cn1cnc2ccc(S(=O)(=O)N3CCC(C)CC3)cc2c1=O,inactive
11,CC(C)(C)OC(=O)NCCCCCNC(=O)c1nc[nH]c1C(=O)NCc1ccccc1,inactive
12,COc1ccc(-n2c(SCC(N)=O)nc3c(oc4ccccc43)c2=O)cc1,inactive
13,O=C(CSc1ccccc1)Nc1ccc(C(=O)Nc2cccc(O)c2)cc1,inactive
14,Cc1cc(C)c(NC(=O)c2oc3ccccc3c2COc2ccccc2)c(C)c1,inactive
15,Cc1cc(C)c(CN2CCN(C(=O)Cn3ccc(NC(=O)OCc4ccccc4)nc3=O)CC2)c(C)c1,inactive
16,COc1ccccc1CCNC(=O)C1CCN(C(=O)/C=C/c2ccccc2)CC1,21.3 µM (active)
17,CN(CC(=O)Nc1ccccc1C(F)(F)F)C(=O)Cc1ccccc1F,inactive
18,CCCN1CN=C(NS(=O)(=O)c2ccc(NC(C)=O)cc2)NC1,inactive
19,Cc1cccc(NC(=O)Cn2c(=O)n(CCC(C)C)c(=O)c3cccnc32)c1,inactive
20,CCOc1cccc(C(=O)Nc2nnc(-c3cccs3)s2)c1,1.51 µM (active)
21,C=CCC(Nc1ccccc1)c1cccc(OC)c1OC (stereo not given),inactive
22,Cc1ccc(CN2CC(C(=O)N3CCN(S(=O)(=O)c4ccccc4)CC3)CC2=O)cc1 (stereo not given),inactive
23,CC(=NCc1ccco1)c1c(C(F)(F)F)[nH]n(-c2nc3ccccc3s2)c1=O,7.57 µM (active)
24,CC(=O)N1CCCc2ccc(NS(=O)(=O)c3ccc(F)cc3F)cc21,inactive
